Assay results as given in PubChem BioAssay AID1851 (National Center for Advancing Translational Sciences (NCATS), 2009).
Several values for one entry are separate records, joined by “and”; a condition that tells them apart may be missing. Identical values can stand only once. The whole screen tested about 16,000 compounds, of which about 5,800 (36%) were called active. Not shown: some 23% with an inconclusive outcome. Some of the results follow. A number with no mark means an inactive call. Calls follow the shape of the dose curve; as a rule, active = well fitted curve in the direction sought with a large enough effect; inconclusive = small, poorly fitted or top-dose-only effect, or effect the other way; inactive = no such curve, though single readings can be large or run the other way.

Biological target: Cytochrome P450 2C19 (Homo sapiens) (UniProt P33261)
Sequence (P33261 whole entry, looked up): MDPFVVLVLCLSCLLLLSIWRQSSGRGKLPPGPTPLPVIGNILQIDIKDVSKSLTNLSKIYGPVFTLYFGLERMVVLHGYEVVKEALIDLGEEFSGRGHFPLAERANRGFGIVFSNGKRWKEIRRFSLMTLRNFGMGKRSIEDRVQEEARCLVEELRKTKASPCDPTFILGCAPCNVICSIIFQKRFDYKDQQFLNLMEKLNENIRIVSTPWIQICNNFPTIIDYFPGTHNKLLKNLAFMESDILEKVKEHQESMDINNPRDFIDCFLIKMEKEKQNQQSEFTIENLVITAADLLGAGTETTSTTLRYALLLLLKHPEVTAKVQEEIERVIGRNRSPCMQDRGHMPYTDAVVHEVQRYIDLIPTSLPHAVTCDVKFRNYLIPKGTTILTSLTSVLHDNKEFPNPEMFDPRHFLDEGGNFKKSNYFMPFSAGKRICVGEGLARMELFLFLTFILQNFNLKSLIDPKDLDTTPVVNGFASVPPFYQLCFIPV
Test: Cytochrome panel assay with activity outcomes
Details: recombinant CYP, pro-luciferin dealkylation, luminescence, p450-cyp2c19; series mostly up to 57.1 µM; activity, negative = inhibition: at the top concentration
% is scaled to controls: 0 for no effect and ±100 for the full control effect.

| Structure (SMILES) | activity, negative = inhibition | AC50 |
| --- | --- | --- |
| CS(=O)(=O)N1CCC2(CC1)CN(Cc1nccs1)C2 | -13.6% | – |
| CC(C)NC(=O)N1CC2(CCN(C(=O)c3ccco3)CC2)C1 | -2.81% | – |
| NC(=O)C1(N2CCCCC2)CCN(C(=O)c2ccc(-n3cnnn3)cc2)CC1 | -7.9% | – |
| O=C(CSCc1c(Cl)cccc1Cl)NCc1cccnc1 | – | 3.55 µM (active) |
| COC(=O)C/C=C\[C@@H](C)[C@@H](/C=N\O[C@@H](C)c1cn([C@H]2COC[C@H]2O)nn1)NS(=O)(=O)c1ccc(C)cc1 | -9.22% [at 11.4 µM] | – |
| Nc1nc(NCc2ccccc2)nc(Nc2cccc(F)c2)c1[N+](=O)[O-] | -3.88% | – |
| Cc1ccc(C(=O)C(OC(=O)COc2ccccc2C)c2ccccc2)cc1 (centres undefined) | – | 7.08 µM (active) |
| Cc1ccc(-c2noc(CN3CCN(C(c4ccccc4)c4ccccc4)CC3)n2)cc1 | – | 17.8 µM (active) |
| CCOc1ccc(NC(=O)N2CCC(c3ccc(C)cc3)C2)cc1 (centres undefined) | -27.1% | – |
| O=S(=O)(c1ccccc1)N1CCC2(CCN(c3ncccn3)CC2)CC1 | 32.2% | – |
| COC(=O)C1C(=O)C2=C(CC1C)NC(=O)CC2c1cccc(C)c1 (centres undefined) | – | 11.2 µM (active) |
| O=C(N/N=C1/C[C@@H](O)[C@@H](O)[C@@H]2[C@@H]3C(=O)N(Cc4ccccc4)C(=O)[C@H]3CC[C@H]12)OCc1ccccc1 | 0.945% [at 11.4 µM] | – |
| Cc1ccc(-c2nn(-c3ccccc3)cc2CSC(=N)N)cc1 | – | 8.91 µM (active) |
| CCOC(=O)/C(C#N)=C\c1ccc(OCC(=O)Nc2ccc(C)cc2C)c(OC)c1 | – | 2.82 µM (active) |
| CCN(C(=S)Nc1ccccc1F)C1CCCCC1 | – | 3.98 µM (active) |
| CC1=C(C(=O)NCCN2CCN(C)CC2)C2(CCC(C)CC2)OC1=O (centres undefined) | -19.5% | – |
| FC(F)(F)c1nnc2c(Sc3ccccc3)nc3ccc(Cl)cc3n12 | – | 1.41 µM (active) |
| COc1cccc(-c2ccc3ncnc(NC4CCNCC4)c3c2)c1 | – | 6.31 µM (active) |
| O=C1CCCN1CC(CN1CCOCC1)Sc1nnnn1-c1ccccc1 (centres undefined) | – | 14.1 µM (active) |
| O=C(O)c1ccccc1NCn1c(=S)sc2ccccc21 | -40.3% [at 11.4 µM] | – |
| O=C(NC(=S)N(Cc1ccccc1)Cc1ccccc1)c1ccccc1F | – | 2.24 µM (active) |
| NC(=O)c1cccc(N)c1 | -27.6% | – |
| Cc1cc(O)c(-c2cc(O)c(C)cc2O)cc1O | – | 0.794 µM (active) |
| COc1ccc2[nH]c3c(c2c1)CN(C)CC3 | -22.7% | – |

| Structure (SMILES) | activity, negative = inhibition | AC50 |
| --- | --- | --- |
| CCOC(=O)C1CCCN(C(=O)CCn2nc(-c3ccccc3)ccc2=O)C1 (centres undefined) | -29% | – |
| COCCn1c(=O)c(-c2cc(F)cc(F)c2)nc2cnc(N(C)C)nc21 | 38.8% | – |
| O=C(O)[C@@H]1CCCN1 | 19.4% [at 11.4 µM] | – |
| COCn1c2ccccc2c2nnc(C(C)=O)nc21 | 5.57% [at 11.4 µM] and -2.14% [at 11.4 µM] | – |
| CCOC(=O)c1oc2ccccc2c1NC(=O)c1ccc2c(c1)OCO2 | – | 2.82 µM (active) |
| CCc1nc(SCC(=O)NCCc2ccccc2)c2oc3ccccc3c2n1 | – | 0.562 µM (active) |
| N#Cc1c(NC(=O)C2CC(c3ccccc3Cl)=NO2)sc2c1CCC2 (centres undefined) | – | 2 µM (active) |
| O=c1cnc2cnc(N3CCOCC3)nc2n1CCc1ccccc1 | – | 0.1 µM (active) |
| C/C(N)=C(/C#N)C(=O)CSc1nnc(COc2cc(C)ccc2C)o1 | – | 3.55 µM (active) |
| O=C(CN1C(=O)C2C3C=CC(C3)C2C1=O)Nc1ccc(C(=O)O)cc1 (centres undefined) | 7.63% | – |
| O=C(COc1cccc(NC(=O)c2cccc([N+](=O)[O-])c2)c1)c1ccc(Br)cc1 | – | 1.26 µM (active) |
| N#CCCn1c(=O)c(-c2cccs2)nc2cnc(Nc3ccccc3)nc21 | 2.63% | – |
| O=C(NCCCN1CCCCCC1)[C@@H](c1ccccc1)C1CCCCC1 | -22.4% | – |
| CCS(=O)(=O)N(C)[C@@H]1c2cc(C#N)ccc2OC(C)(C)[C@H]1O | -11.7% | – |
| Cn1cccc1C(=O)N1CCC2(CCCN(c3cccc(-c4ccccc4)c3)C2)CC1 | – | 10 µM (active) |
| COc1cccc(-c2cc(NCCc3c[nH]c4ccc(OC)cc34)ncn2)c1 | – | 0.501 µM (active) |
| CN(C)c1ncc2nc(-c3cc(F)cc(F)c3)c(=O)n(C[C@H]3CCCO3)c2n1 | -6.59% | – |
| O=C(NCc1cccnc1)[C@@H]1[C@@H](C(=O)O)[C@H]2CC[C@@H]1O2 | 23.6% [at 11.4 µM] | – |
| COCCNc1nc(-c2ccccc2C)nc2ccccc12 | -15.5% | – |
| O=C(OCc1cccc(F)c1)c1ccc2c(c1)-c1ccccc1C2=O | – | 11.2 µM (active) |
| O[C@H](CN1CCN(c2cccc(Cl)c2)CC1)C(c1ccccc1)c1ccccc1 | -35.5% | – |
| CN1CC(c2ccccn2)C2(SC(=S)N(Cc3ccccc3)C2=O)C12C(=O)Nc1ccccc12 (centres undefined) | – | 1.12 µM (active) |
| COc1cc2c(cc1OC)CN(C(=S)Nc1ccccc1)CC2 | – | 2.51 µM (active) |
| CC1(C)C(=O)N(CCN2CCC(C(=O)c3ccc(F)cc3)CC2)c2ccccc21 | -18.1% | – |

| Structure (SMILES) | activity, negative = inhibition | AC50 |
| --- | --- | --- |
| Nc1ncnc2c1ncn2C1CCCC1 | 4.13% | – |
| O=C(/C=C/c1ccc2c(c1)OCO2)NCCSCc1cccc(Cl)c1 | – | 3.16 µM (active) |
| CCCCCCCCOC1OC(CO)C(O)C(O)C1NC(C)=O (centres undefined) | 51.9% | – |
| CC(=O)N1CCC2(CCCN(c3ncccn3)C2)CC1 | -33.5% | – |
| CN1C(C(=O)Nc2ccccn2)=C(O)c2sccc2S1(=O)=O | -5.67% [at 25.6 µM] | – |
| O=c1c2ccccc2nc2n1C(CSCc1cccc(C(F)(F)F)c1)CS2 (centres undefined) | – | 0.251 µM (active) |
| CN1CCN(c2ncc3nc(-c4cc(F)cc(F)c4)c(=O)n(Cc4cccs4)c3n2)CC1 | -27% | – |
| COC(=O)c1c(C)oc2ccc(N(C(=O)c3ccncc3)S(=O)(=O)c3ccccc3)cc12 | – | 0.631 µM (active) |
| Cn1c(=O)c2[nH]cnc2n(C)c1=O | – | inactive |
| CCCCOc1ccc(CN2CCC(O)CC2)cc1 | 6.74% | – |
| COc1ccccc1-c1nc(N(C)C)c2ccccc2n1 | -17.2% | – |
| CCC[C@@H]1C[C@@]1(CCC)C(NC(=O)c1ccco1)c1ccc(Cl)cc1 (some centres undefined) | – | 3.16 µM (active) |
| CN(C)C(=N)N=C(N)N | 2.73% [at 25.6 µM] | – |
| O=C(c1cnccn1)N1CCC2(CC1)CCN(c1ccccc1)CC2 | -19.7% | – |
| c1ccc(-c2ccccn2)nc1 | -25.4% | – |
| C[C@@H](C(=O)Nc1ccc2ccccc2c1)[C@@H]1C[C@@]1(C)[C@@H](NS(=O)(=O)c1ccc2ccccc2c1)c1ccccc1 | 15.5% | – |
| CC(=O)N[C@H](Cc1ccc(O)cc1)C(=O)O | -9.65% [at 11.4 µM] | – |
| CC(=O)c1ccc(N2CCC(c3cc(-c4ccc(Cl)cc4Cl)n[nH]3)CC2)c([N+](=O)[O-])c1 | – | 0.282 µM (active) |
| C=CCn1c(=O)c2c(nc(-c3ccc(S(=O)(=O)O)cc3)n2C)n(C)c1=O | 21.2% | – |
| O=C(O)CCCc1ccc2ccccc2c1 | 0.826% [at 11.4 µM] | – |
| Clc1cccc(Nc2ncnc3ccc(Br)cc23)c1 | – | 5.01 µM (active) |
| COc1ccc(CNc2nc3nc4c(c(=O)n3[nH]2)CCC4)cc1 | -14.3% | – |
| COc1ccccc1CNc1ncnc2ccc(-c3ccc(N(C)C)cc3)cc12 | – | 10 µM (active) |
| COc1ccc(COC(=O)N/N=C2/C[C@@H](O)[C@@H](O)[C@@H]3[C@@H]4C(=O)N(c5cccc(Oc6ccccc6)c5)C(=O)[C@H]4CC[C@H]23)cc1 | -11% [at 11.4 µM] | – |

| Structure (SMILES) | activity, negative = inhibition | AC50 |
| --- | --- | --- |
| COc1ccc(N2C(=O)NC(NC(=O)c3ccncc3)(C(F)(F)F)C2=O)cc1 (centres undefined) | – | 6.31 µM (active) |
| COc1ccc(-c2csc(-n3ncc(-c4cccs4)c3N)n2)cc1 | -7.82% | – |
| N#Cc1c(-n2ccnc2)cccc1-n1ccnc1 | – | 2.24 µM (active) |
| CCn1c(SCC(=O)c2ccccc2)nnc1-c1cccs1 | – | 0.794 µM (active) |
| COc1ccc(C2C(C#N)=C(N)Oc3n[nH]c(C)c32)cc1CN1CCN(c2ccc(F)cc2)CC1 (centres undefined) | – | 5.01 µM (active) |
| NCCCNCCCCNCCCN | – | 7.94 µM (active) |
| CN1CCN(CCc2ccc(Cl)c(Cl)c2)CC1 | -37.7% | – |
| COC(=O)c1[nH]c2cc(OC)ccc2c1NC(=O)c1nonc1C | -15% | – |
| c1ccc([C@H](CCN2CCCC2)c2ccccn2)cc1 | -19.9% [at 11.4 µM] | – |
| COc1ccc(CNc2ccnc(-c3cccc(C#N)c3)n2)c(OC)c1 | – | 3.98 µM (active) |
| COc1ccc2c(c1)C(=O)N(c1ccccc1)C(=O)C2 | – | 11.2 µM (active) |
| CC1(C)O[C@@H]2O[C@H]([C@@H]3COC(C)(C)O3)[C@H](N)[C@H]2O1 | 14.5% [at 11.4 µM] | – |
| N#C/C(=C\c1cn[nH]c1-c1ccccc1)C(=O)NC1CCCCCC1 | – | 17.8 µM (active) |
| Cn1c(=O)c(CCc2ccccc2)nc2cnc(Oc3ccccc3)nc21 | – | 25.1 µM (active) |
| O=C(O)[C@@H]1[C@@H](C(=O)NCc2ccncc2)[C@@H]2C=C[C@@H]1O2 | 9.32% [at 11.4 µM] | – |
| COCCNC(=O)CCn1nc(-c2ccc(Cl)cc2)ccc1=O | 3.18% | – |
| CCOc1cc(CN2CCN(c3ccc(C(C)=O)cc3)CC2)ccc1OC | -19.8% | – |
| COc1ccccc1CN1CCCC2(CCN(C(=O)c3ccncc3)CC2)C1 | -42.2% | – |
| COCCn1c(=O)c(-c2cccc(Cl)c2)nc2cncnc21 | -24.7% | – |
| Cc1noc(C)c1-c1nccc(NCc2cccnc2)n1 | – | 25.1 µM (active) |
| COc1ccccc1COC(=O)Nc1c(C)nn(C)c1Cl | – | 3.55 µM (active) |
| CCOC(=O)Cc1c(C)nc2c(C#N)c[nH]n2c1=O | -24.9% | – |
